Source: PubChem BioAssay AID1347155 (National Center for Advancing Translational Sciences (NCATS), 2019)
Results filed as inconclusive are left out. Values without a mark were called inactive. Activity calls are given as the source filed them. Calls follow the shape of the dose curve; as a rule, active = well fitted inhibition curve with a large enough effect; inconclusive = small, poorly fitted or top-dose-only effect; inactive = no such curve, though single readings can be large or run the other way.

These molecules were tested on Zika virus NS2B-NS3 protease (linked) (assay: Optimization screen NINDS Rhodamine qHTS for Zika virus inhibitors: Linked NS2B-NS3 protease assay). Details: fluorogenic rhodamine substrate; series mostly up to 105 µM; activity change, negative = inhibition: at the top concentration.
Source text: Avindra Nath, Ph.D., National Institute of Neurological Disorders and Stroke (NINDS), Bethesda, MD
Radhakrishnan Padmanabhan, Ph.D., Georgetown University (GU), Washington D.C.
Zika Virus causes congenital defects, including microcephaly and is associated with Guillain-Barre syndrome, eningoencephalitis and myelitis in infected adult. […] Using a target-based approach, we hope to establish a screening paradigm to uncover novel, cell-active NS2B-NS3 protease (Zika Virus) specific inhibitors from NCATS' collection of small molecules using qHTS.
Four assay panel was created to identify potential Zika Virus inhibitors. Namely, (1) GU unlinked NS2B-NS3 AMC tagged protease qHTS, (2) GU unlinked NS2B-NS3 Rhodamine tagged protease qHTS, (3) NINDS linked NS2B-NS3 AMC tagged protease qHTS, (4) NINDS linked NS2B-NS3 Rhodamine tagged protease qHTS. Active compounds were re-acquired and re-screened to confirm inhibition. Inhibitors were further screened against various confirmatory and counterscreens in dose response format.
Early Translation Branch (ETB)
National Center for Advancing Translational Sciences (NCATS), Rockville, MD
National Institute of Health (NIH), Bethesda, Maryland
For the linked assay, Nath lab (NINDS) provided the purified linked NS2B-NS3 protease which is consists of hydrophilic domain of NS2B linked to the NS3 protease domain by a flexible (-GGGGSGGGG-) linker. Control compound aprotinin is obtained from Thermo Scientific (#78432; Waltham, Massachusetts). Rhodamine110 substrate ([N-Cbz]-Nle-Lys-Arg-Arg-Rhod110-Arg-Arg-Lys-Nle-[N-Cbz]) was purchased from either Genscript or Bachem.
1536-well Protease (Rhodamine110 Substrate) Assay:
Briefly, 3 microL of enzyme (25 nM final concentration), in assay buffer (10 mM Tris-HCl pH 8.0 with 0.01% Tween 20) were dispensed into a 1,536-well solid-bottom black plate (Greiner Bio One, Monroe, NC). Twenty-three nL of compounds (final concentration range 7.28 nM to 114 microM) or control Aprotinin (final concentration range 3.47 nM to 114 microM) were transferred via Wako Pin-tool (Wako Automation, Richmond, VA). Samples were incubated (room temperature, protected from light) for 15 minutes followed by a 1 microL Rhodamine110 substrate addition (1.5 microM final concentration). Plates were then immediately read on a ViewLux High-throughput CCD imager (PerkinElmer, Waltham, MA) equipped with FITC fluorescence optics (480(20) nm excitation, 540(25) nm emission), then incubated (room temperature, protected from light) for 15 minutes (~15% conversion). The change in fluorescence intensity over the 15-minute reaction period was normalized against no-inhibitor and no-enzyme controls and the resulting percent inhibition data were fitted to a 4-parameter Hill equation. Aprotinin was used as intraplate control.

Compound	activity change, negative = inhibition	outcome
C[C@H]1O[C@@H](O[C@H]2[C@@H](O)C[C@H](O[C@H]3[C@@H](O)C[C@H](O[C@H]4CC[C@]5(C)C6CC[C@]7(C)[C@@H](C8=CC(=O)OC8)CC[C@]7(O)C6CC[C@@H]5C4)O[C@@H]3C)O[C@@H]2C)C[C@H](O)[C@@H]1O (stereo not given in full)	54.4%	
CC(C)OC(=O)Nc1ccccc1	-10.4% [at 228 µM]	
COC1C(O)C(C)O[C@@H](OC2CC[C@@]3(C)C4CC[C@]5(C)C(C6=CC(=O)OC6)CC[C@@]5(O)C4CC[C@@H]3C2)C1O (stereo not given in full)	11.3%	
Cc1ccc2c(c1)[C@]13CCCC[C@@H]1[C@H](C2)N(C)CC3	-3.81%	
CC(C)=CCN1CC[C@@]2(C)c3cc(O)ccc3C[C@@H]1[C@@H]2C	-11.2% [at 228 µM]	
CC1O[C@@H](O[C@@H]2C(O)C[C@H](O[C@@H]3C(O)C[C@@H](OC4CC[C@@]5(C)C6CC[C@]7(C)C(C8=CC(=O)OC8)CC[C@@]7(O)C6CC[C@@H]5C4)OC3C)OC2C)CC(O)[C@H]1O (stereo not given in full)	5.19%	
C[C@H]1O[C@@H](O[C@H]2[C@@H](O)C[C@@H](O[C@H]3[C@@H](O)C[C@H](O[C@H]4CC[C@@]5(C)[C@H](CC[C@@H]6[C@@H]5CC[C@]5(C)[C@@H](C7=CC(=O)OC7)CC[C@]65O)C4)O[C@@H]3C)O[C@@H]2C)C[C@H](O)[C@@H]1O	18% [at 228 µM]	
C[C@H]1O[C@@H](O[C@H]2[C@@H](O)C[C@H](O[C@H]3[C@@H](O)C[C@H](O[C@H]4CC[C@@]5(C)[C@H](CC[C@@H]6[C@@H]5CC[C@]5(C)[C@@H](C7=CC(=O)OC7)CC[C@]65O)C4)O[C@@H]3C)O[C@@H]2C)C[C@H](O)[C@@H]1O	29.8% [at 228 µM]	
CN1CC[C@@]23CCCCC2C1Cc1ccc(O)cc13 (stereo not given in full)	-6.91%	
C[C@@H]1O[C@@H](O[C@H]2C[C@@H](O)[C@]3(CO)[C@H]4[C@H](O)C[C@]5(C)[C@@H](C6=CC(=O)OC6)CC[C@]5(O)[C@@H]4CC[C@]3(O)C2)[C@H](O)[C@H](O)[C@H]1O		inactive
C=CCN1CC[C@]23CCCCC2[C@H]1Cc1ccc(O)cc13 (stereo not given in full)	-8.8%	
CO[C@H]1[C@@H](O)CC(OC2[C@@H](O)CC(OC3[C@@H](O)C[C@H](OC4CC[C@@]5(C)C(CCC6C5CC(O)[C@]5(C)[C@H](C7=CC(=O)OC7)CCC65O)C4)O[C@@H]3C)O[C@@H]2C)O[C@@H]1C (stereo not given in full)	28.1% [at 228 µM]	
C=CCN1CCC2(C)c3cc(O)ccc3C[C@H]1[C@H]2C	-10.8%	
C[C@@H]1[C@@H]2Cc3ccc(O)cc3[C@@]1(C)CCN2CCc1ccccc1	-4.89% [at 228 µM]	
CN1CC[C@@]23CCCC[C@@H]2[C@@H]1Cc1ccc(O)cc13	-9.26%	
C[C@@H]1[C@@H]2Cc3ccc(O)cc3[C@@]1(C)CCN2CC1CC1	-1.76%	
CC[C@H](C)[C@H]1O[C@]2(C=C[C@@H]1C)C[C@@H]1C[C@@H](C/C=C(\C)[C@@H](O[C@H]3C[C@H](OC)[C@@H](O[C@H]4C[C@H](OC)[C@@H](O)[C@H](C)O4)[C@H](C)O3)[C@@H](C)/C=C/C=C3\CO[C@@H]4[C@H](O)C(C)=C[C@@H](C(=O)O1)[C@]34O)O2	15.2%	
C=CCN1CCC2(C)c3cc(O)ccc3CC1C2C (stereo not given)	4.68%	
C[C@@H]1O[C@@H](O[C@H]2C[C@@H](O)[C@]3(CO)C4C(CC[C@]3(O)C2)[C@@]2(O)CC[C@H](C3=CC(=O)OC3)[C@@]2(C)C[C@H]4O)[C@H](O)[C@H](O)[C@H]1O (stereo not given in full)	0%	
CC1OC(O[C@H]2C[C@@H](O)[C@]3(CO)[C@H]4[C@H](O)C[C@]5(C)[C@@H](C6=CC(=O)OC6)CC[C@]5(O)[C@@H]4CC[C@]3(O)C2)C(O)C(O)C1O (stereo not given in full)	-14.6%	
